Measurements as given in PubChem BioAssay (NCATS).
Records with an inconclusive call do not appear. Calls of active or inactive are those of the source. Unless noted, the call rests on the fitted dose curve; in most records, active means well fitted curve in the direction sought with a large enough effect; inconclusive means small, poorly fitted or top-dose-only effect, or another doubt; inactive means no such curve, though single readings can be large; an effect the other way counts as inactive or inconclusive.

How the values were obtained:
[1] = target: Lysosomal acid glucosylceramidase (Homo sapiens) (UniProt P04062); experiment: Glucocerebrosidase-p2 (AID 348; in the data active means potency below about 10 µM; further: potency means the concentration at half of the fitted maximal effect); details: purified GBA, blue fluorogenic substrate, 40 min
How it was run: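 Normal human glucocerebrosidase (0.2 nM) with blue fluorogenic substrate (80 uM final) in citrate/phosphate pH 5.9 with 10mM sodium taurocholate, 0.01% tween-20; 40 min RT, NaOH/glycine stop; fluorescence Ex 365/Em 440; AC50 from a titration from 0.6 nM upwards.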

[2] = AP1 Signaling Pathway (AID 357; active means well fitted curve in either direction with a large enough effect, not every such curve was filed as active; further: on the % scale 0 is the no-effect control and ±100 the full control effect); details: ME-180 AP-1-bla reporter, EGF-induced, beta-lactamase ratio, 5 h; at 7.69 µM (top of the series) unless noted
How it was run: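 Titration-series screen for positive or negative modulators of EC50 EGF-induced signaling in ME-180 cells carrying an AP-1-driven beta-lactamase reporter. After 5 hours at 37 degrees Celsius, CCF4 460nm/530nm emission ratio gave %Activity; AC50 values derived.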

[3] = target: Glucocorticoid receptor (Homo sapiens) (UniProt P04150); experiment: GR-EFC Redistribution (AID 451; calls by dose curve; further: potency means the concentration at half of the fitted maximal effect); details: CHO-K1 GR-EFC translocation, beta-gal luminescence, 2 h
How it was run: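 CHO-K1 cells stably expressing nuclear-localized β-gal enzyme acceptor and GR fused C-terminally to the enzyme donor fragment; ligand-driven nuclear translocation restores β-gal by complementation. Compounds titrated up to 46 uM final, 2 h at 37 °C; luminescence read.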

[4] = target: Mitogen-activated protein kinase 10 (Mus musculus) (UniProt Q61831); experiment: JNK3 AlphaScreen Assay (AID 530; active means well fitted curve in either direction with a large enough effect, not every such curve was filed as active;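 further: kinase came from lysate of stimulated human HepG2 cells; signal reports phosphorylation of biotinylated GST-cJun 1-79 at Ser73 with 10 µM ATP; on the % scale 0 is the no-effect control and ±100 the full control effect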); details: JNK3 lysate, c-Jun phosphorylation; series mostly up to 57.1 µM
How it was run: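 Phosphorylation of biotinylated GST-cJun(1-79) at Ser73 is measured by AlphaScreen proximity luminescence. Enzyme is JNK3 in HepG2 lysates activated with interleukin-1beta and tumor necrosis factor alpha; ATP is 10 uM final.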

[5] = target: 3',5'-cyclic-AMP phosphodiesterase 4B (Homo sapiens) (UniProt Q07343); experiment: qHTS Assay for Inhibitors of PDE-IV (AID 607; active means well fitted activation curve with a large enough effect in the main read-out, with a control signal flat, not every such curve was filed as active; further: % of control where 0% means no effect); details: HEK293 ACTOne CNG channel cells, membrane potential fluorescence; series mostly up to 22.9 µM
How it was run: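 ACTOne HEK293 cells carry a modified cAMP-gated CNG channel and express endogenous PDE4; plated 1000 cells/well, compounds up to 22.9 uM final. Membrane-potential dye fluorescence (ex 535/em 590) was read; parental cells received 10 uM forskolin + 100 uM RO 20-1724.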

[6] = qHTS Assay for Lipid Storage Modulators (AID 1519; calls by dose curve); details: Drosophila S3 cells, BODIPY lipid droplet/cell ratio, laser cytometry, cells loaded with oleic acid; for activity change, negative = inhibition: at 57.5 µM (top of the series)
How it was run: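 Cells seeded at 5,000 per well were treated with compounds over a concentration series and loaded with oleic acid (400 uM, as added). Lipid droplet fluorescence (488 nm excitation, 500-530 nm channel) was read by laser-scanning cytometry and normalized to 20 uM Triacsin C.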

[7] = Primary qHTS for small molecule stabilizers of the endoplasmic reticulum resident proteome: Secreted ER Calcium Modulated Protein (SERCaMP) assay (AID 1508630); details: SH-SY5Y GLuc-SERCaMP (Gaussia luciferase released on ER calcium loss) secretion, thapsigargin, luminescence; series mostly up to 38.4 µM; further: on the % scale 0 is the no-effect control and ±100 the full control effect
How it was run: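 The SH-SY5Y reporter protocol was run at 3 concentrations up to 38.3 uM (primary) or 11 concentrations (follow-up): 16 h compound, 100 nM thapsigargin for 4 h, then extracellular luciferase luminescence.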

[8] = target: Cytochrome P450 1A2 (Homo sapiens) (UniProt P05177); experiment: p450-cyp1a2 (AID 410; calls by dose curve; further: potency means the concentration at half of the fitted maximal effect;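 on activity change, negative = inhibition: -100% = full effect of reference inhibitor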); details: recombinant CYP1A2, luciferin-ME demethylation, luminescence; series mostly up to 57 µM
How it was run: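 O-Demethylation of luciferin 6' methyl ether by human CYP1A2 is monitored as luciferase luminescence. Substrate sits at Km (100uM); enzyme is 20nM. Values are scaled to 57 uM furafylline as maximal inhibition.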

[9] = Stat Signaling Pathway (AID 446; active means well fitted curve in either direction with a large enough effect, not every such curve was filed as active;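 further: ME-180 cervical cancer cells given 40 pM IL-6 alongside compound; SIE-controlled beta-lactamase reporter measured as 460/530 nm FRET emission ratio; on the % scale 0 is the no-effect control and ±100 the full control effect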); details: ME-180 (cervical carcinoma) SIE beta-lactamase reporter, IL-6 stimulated, 5 h; at 7.69 µM (top of the series) unless noted
How it was run: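 Compound effects on IL-6-induced STAT reporter activity were measured in ME-180 cells. After overnight culture, cells were co-treated with 40 pM IL-6 for 5 hrs before beta-lactamase substrate loading at room temperature.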

[10] = target: Glucocorticoid receptor (Homo sapiens) (UniProt P04150); experiment: GR-GFP Redistribution (AID 450;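 active means compounds whose dose series gives a full or clear partial fitted curve of increased nuclear translocation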; further: potency means the concentration at half of the fitted maximal effect); details: U2OS GR-GFP nuclear translocation, laser cytometry, 2 h
[11] = target: Cytochrome P450 3A4 (Homo sapiens) (UniProt P08684); experiment: qHTS Assay for Inhibitors and Substrates of Cytochrome P450 3A4 (AID 884); details: recombinant CYP3A4, Luciferin-PPXE luminescence; series mostly up to 57.1 µM; further: potency means the concentration at half of the fitted maximal effect; nearly all actives have a fitted effect of over 50% in size
How it was run: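 Luminescent readout of luciferin produced by CYP3A4 (20 nM) dealkylation of Luciferin-PPXE, 25 uM (its KM). NADPH-driven reaction ran 60 min at RT after 10 min compound preincubation; data scaled to 57 uM ketoconazole as 100% inhibition.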

[12] = target: Cytochrome P450 3A4 (Homo sapiens) (UniProt P08684); experiment: qHTS Assay for Activators of Cytochrome P450 3A4 (AID 885); details: recombinant CYP3A4, Luciferin-PPXE luminescence, 60 min; series mostly up to 57.1 µM; further: nearly all actives have a fitted effect of over 65% in size
How it was run: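 CYP3A4 activity: Luciferin-PPXE O-dealkylation, 25uM substrate, 200mM KPO4, RT throughout. Read-out is luciferase luminescence; higher values reflect activation.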

[13] = Confirmation and Secondary Assay for Modulators of Hemoglobin Beta Chain Splicing at IVS2 654 locus (AID 910); details: HeLa EGFP-654 splicing reporter, GFP fluorescence, 48 h; series mostly up to 38.3 µM;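 further: per-well total GFP intensity by laser scanning cytometry after 2-day treatment; % of control where 0% means no effect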
How it was run: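 HeLa cells stably carrying EGFP interrupted by mutant beta-globin IVS2-654 intron (CMV-driven) were treated with compound for 2 days at 37C; corrected splicing was scored as total peak GFP intensity per well (488 nm excitation, 500-520 nm emission).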

[14] = Confirmation and Secondary Assay for Modulators of Hemoglobin Beta Chain Splicing at IVS2 705 locus (AID 930); details: HeLa EGFP-705 splicing reporter, GFP fluorescence, 48 h; series mostly up to 38.3 µM;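 further: HeLa cells stably expressing the EGFP-705 splicing reporter; GFP fluorescence per well restored by corrected splicing of the IVS2-705 intron in EGFP; % of control where 0% means no effect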
How it was run: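 Secondary splice-site specificity test uses HeLa expressing CMV-driven EGFP interrupted by IVS2-705; cells were treated 2 days at 37C with 500 nM antisense PNA as positive control.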

[15] = target: Ubiquitin carboxyl-terminal hydrolase 1 (Homo sapiens) (UniProt O94782); experiment: Inhibitors of USP1/UAF1: Pilot qHTS (AID 504865); details: purified USP1/UAF1, Ub-rhodamine cleavage fluorescence; series mostly up to 54.9 µM;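 further: rhodamine fluorescence freed from ubiquitin-rhodamine substrate followed over time; top concentration of the series differs between compounds; on the % scale 0 is the no-effect control and ±100 the full control effect; nearly all actives have a fitted effect of over 35% in size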
How it was run: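 Deubiquitinase activity followed as kinetic rhodamine fluorescence release from 150 nM Ub-Rho. 1 nM USP1/UAF1 with compound, after 15 min room-temperature preincubation, in HEPES pH 7.8 buffer containing TCEP, EDTA, BSA and Tween-20.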

[16] = target: Cytochrome P450 2C9 (Homo sapiens) (UniProt P11712); experiment: qHTS Assay for Inhibitors and Substrates of Cytochrome P450 2C9 (AID 883); details: recombinant CYP2C9, luciferin-H luminescence, 60 min; series mostly up to 57.1 µM; further: on the % scale 0 is the no-effect control and ±100 the full control effect; nearly all actives have a fitted effect of over 60% in size
How it was run: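 Human CYP2C9 (10nM) hydroxylated Luciferin-H (100uM, at its KM) to luciferin in 25mM KPO4. Compound was preincubated 10 min at 37C, then NADPH regeneration started a 60 min reaction at 37C. Luminescence was read after detection reagent, normalized to 57uM sulphaphenazole.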

[17] = NFAT Signaling Pathway (AID 444; active means well fitted curve in either direction with a large enough effect, not every such curve was filed as active); details: Jurkat NFAT-bla M1, carbachol, beta-lactamase ratio, 5 h; at 7.69 µM (top of the series) unless noted
How it was run: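 Jurkat cells carrying an NFAT-driven β-lactamase reporter and co-transfected muscarinic M1 receptor were treated with compound plus carbachol (1 uM final, an EC50 level) for 5 h at 37 °C. CCF4 loading followed for 1 h at RT; 460/530 nm ratio gave %activity.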

[18] = target: Cytochrome P450 2C19 (Homo sapiens) (UniProt P33261); experiment: qHTS Assay for Inhibitors and Substrates of Cytochrome P450 2C19 (AID 899); details: recombinant CYP2C19, luciferin-H EGE luminescence; series mostly up to 57.1 µM; further: potency means the concentration at half of the fitted maximal effect; nearly all actives have a fitted effect of over 60% in size
How it was run: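 Human CYP2C19 (5nM) with Luciferin-H EGE at 10uM (its KM) in 50mM KPO4 was preincubated with compound for 10 min at 37C. NADPH regeneration started a 60 min 37C reaction. Luciferin was read by luminescence, normalized to 57uM ketoconazole.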

[19] = target: Cytochrome P450 2D6 (Homo sapiens) (UniProt P10635); experiment: qHTS Assay for Inhibitors and Substrates of Cytochrome P450 2D6 (AID 891); details: recombinant CYP2D6, luciferin-ME EGE luminescence; series mostly up to 57.1 µM; further: potency means the concentration at half of the fitted maximal effect; nearly all actives have a fitted effect of over 60% in size
How it was run: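 Luminescent read-out of luciferin formed by 5 nM human CYP2D6 demethylating 30 uM Luciferin-ME EGE (Km level) over 60 min at room temperature after NADPH regeneration addition. Data normalized to full inhibition by 1.43 uM quinidine.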

[20] = measured here: cell count channel max response
[21] = measured here: lipid channel max response

Sequence of Glucocorticoid receptor (Homo sapiens) (P04150 whole entry, looked up, the tested form may be a part): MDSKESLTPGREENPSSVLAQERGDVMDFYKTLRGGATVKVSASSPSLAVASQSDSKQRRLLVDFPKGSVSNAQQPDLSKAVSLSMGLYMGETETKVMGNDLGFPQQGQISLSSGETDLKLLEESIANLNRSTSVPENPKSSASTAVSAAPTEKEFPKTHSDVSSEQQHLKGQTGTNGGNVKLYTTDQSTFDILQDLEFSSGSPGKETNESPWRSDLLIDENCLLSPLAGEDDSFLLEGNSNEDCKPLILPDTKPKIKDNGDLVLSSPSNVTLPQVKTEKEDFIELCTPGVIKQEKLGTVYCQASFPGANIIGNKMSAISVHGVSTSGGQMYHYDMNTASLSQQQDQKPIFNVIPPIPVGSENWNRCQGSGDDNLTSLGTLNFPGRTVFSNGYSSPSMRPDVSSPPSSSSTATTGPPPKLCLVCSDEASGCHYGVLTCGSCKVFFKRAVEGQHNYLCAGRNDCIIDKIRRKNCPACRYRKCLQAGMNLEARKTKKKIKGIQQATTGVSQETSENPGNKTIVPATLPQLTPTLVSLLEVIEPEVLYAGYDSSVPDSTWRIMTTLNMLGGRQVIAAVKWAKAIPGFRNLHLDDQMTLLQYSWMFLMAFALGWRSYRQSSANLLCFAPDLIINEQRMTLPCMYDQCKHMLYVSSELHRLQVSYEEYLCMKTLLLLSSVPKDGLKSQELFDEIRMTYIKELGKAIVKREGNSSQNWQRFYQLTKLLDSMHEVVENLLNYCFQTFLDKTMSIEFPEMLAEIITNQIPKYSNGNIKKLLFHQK
Sequence of Cytochrome P450 1A2 (Homo sapiens) (P05177 whole entry, looked up): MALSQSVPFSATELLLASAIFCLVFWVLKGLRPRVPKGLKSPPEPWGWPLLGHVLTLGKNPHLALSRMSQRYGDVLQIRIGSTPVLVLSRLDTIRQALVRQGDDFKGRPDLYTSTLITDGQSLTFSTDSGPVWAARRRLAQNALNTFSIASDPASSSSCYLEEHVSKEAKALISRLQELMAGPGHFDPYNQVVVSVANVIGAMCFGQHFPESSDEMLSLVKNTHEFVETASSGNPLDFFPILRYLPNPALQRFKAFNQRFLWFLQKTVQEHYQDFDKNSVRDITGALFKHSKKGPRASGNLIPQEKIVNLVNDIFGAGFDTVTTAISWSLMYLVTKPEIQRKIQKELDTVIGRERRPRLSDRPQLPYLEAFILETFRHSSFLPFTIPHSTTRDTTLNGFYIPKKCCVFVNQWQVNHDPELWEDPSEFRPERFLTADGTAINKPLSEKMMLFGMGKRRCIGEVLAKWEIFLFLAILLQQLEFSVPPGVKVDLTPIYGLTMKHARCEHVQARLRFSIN
Sequence of 3',5'-cyclic-AMP phosphodiesterase 4B (Homo sapiens) (Q07343 whole entry, looked up): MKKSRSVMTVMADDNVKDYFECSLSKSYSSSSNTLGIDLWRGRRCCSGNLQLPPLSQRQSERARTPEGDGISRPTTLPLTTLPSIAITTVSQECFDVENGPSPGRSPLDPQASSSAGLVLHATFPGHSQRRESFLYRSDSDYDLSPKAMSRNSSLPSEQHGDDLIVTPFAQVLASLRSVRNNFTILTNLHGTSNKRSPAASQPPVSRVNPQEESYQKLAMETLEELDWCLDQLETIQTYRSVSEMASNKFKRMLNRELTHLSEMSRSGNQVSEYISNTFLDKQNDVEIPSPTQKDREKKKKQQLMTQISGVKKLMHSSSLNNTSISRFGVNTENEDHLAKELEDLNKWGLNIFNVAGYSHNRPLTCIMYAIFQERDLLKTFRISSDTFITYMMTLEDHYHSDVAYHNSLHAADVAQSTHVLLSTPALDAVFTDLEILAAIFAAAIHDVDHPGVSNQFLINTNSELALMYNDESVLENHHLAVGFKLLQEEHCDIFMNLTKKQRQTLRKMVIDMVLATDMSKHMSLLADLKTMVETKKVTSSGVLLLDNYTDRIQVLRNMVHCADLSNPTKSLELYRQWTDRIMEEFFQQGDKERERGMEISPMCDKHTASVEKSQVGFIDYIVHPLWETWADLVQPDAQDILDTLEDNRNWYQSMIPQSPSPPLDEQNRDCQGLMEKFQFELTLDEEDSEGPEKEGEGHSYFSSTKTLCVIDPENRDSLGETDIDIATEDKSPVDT
Sequence of Lysosomal acid glucosylceramidase (Homo sapiens) (P04062 whole entry, looked up): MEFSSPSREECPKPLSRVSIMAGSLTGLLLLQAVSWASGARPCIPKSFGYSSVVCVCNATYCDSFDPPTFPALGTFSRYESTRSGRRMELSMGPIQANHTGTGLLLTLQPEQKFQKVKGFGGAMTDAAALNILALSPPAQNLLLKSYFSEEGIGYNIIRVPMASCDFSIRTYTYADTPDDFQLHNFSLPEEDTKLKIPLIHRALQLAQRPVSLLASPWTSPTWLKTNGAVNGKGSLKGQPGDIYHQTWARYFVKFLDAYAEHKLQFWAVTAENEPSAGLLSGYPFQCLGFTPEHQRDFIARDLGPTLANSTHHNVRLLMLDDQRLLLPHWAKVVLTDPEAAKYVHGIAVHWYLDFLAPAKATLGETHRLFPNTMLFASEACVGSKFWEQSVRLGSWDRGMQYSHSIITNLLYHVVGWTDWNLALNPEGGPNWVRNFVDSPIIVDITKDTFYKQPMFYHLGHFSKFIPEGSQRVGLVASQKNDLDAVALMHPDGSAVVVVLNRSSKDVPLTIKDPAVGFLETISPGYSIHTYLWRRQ
Sequence of Cytochrome P450 3A4 (Homo sapiens) (P08684 whole entry, looked up): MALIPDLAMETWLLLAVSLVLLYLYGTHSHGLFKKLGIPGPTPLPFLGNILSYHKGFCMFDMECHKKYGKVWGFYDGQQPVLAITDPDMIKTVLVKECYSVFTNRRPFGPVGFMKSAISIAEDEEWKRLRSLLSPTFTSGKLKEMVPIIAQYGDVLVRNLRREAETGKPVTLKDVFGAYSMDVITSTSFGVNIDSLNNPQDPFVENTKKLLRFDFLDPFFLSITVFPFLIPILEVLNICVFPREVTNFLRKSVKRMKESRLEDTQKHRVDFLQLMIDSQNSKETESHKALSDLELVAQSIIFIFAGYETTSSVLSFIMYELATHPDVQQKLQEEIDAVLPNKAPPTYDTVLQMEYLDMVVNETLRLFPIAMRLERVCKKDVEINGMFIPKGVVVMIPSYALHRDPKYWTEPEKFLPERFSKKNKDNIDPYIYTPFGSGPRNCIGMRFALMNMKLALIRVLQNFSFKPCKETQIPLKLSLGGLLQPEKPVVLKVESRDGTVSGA
Sequence of Ubiquitin carboxyl-terminal hydrolase 1 (Homo sapiens) (O94782 whole entry, looked up): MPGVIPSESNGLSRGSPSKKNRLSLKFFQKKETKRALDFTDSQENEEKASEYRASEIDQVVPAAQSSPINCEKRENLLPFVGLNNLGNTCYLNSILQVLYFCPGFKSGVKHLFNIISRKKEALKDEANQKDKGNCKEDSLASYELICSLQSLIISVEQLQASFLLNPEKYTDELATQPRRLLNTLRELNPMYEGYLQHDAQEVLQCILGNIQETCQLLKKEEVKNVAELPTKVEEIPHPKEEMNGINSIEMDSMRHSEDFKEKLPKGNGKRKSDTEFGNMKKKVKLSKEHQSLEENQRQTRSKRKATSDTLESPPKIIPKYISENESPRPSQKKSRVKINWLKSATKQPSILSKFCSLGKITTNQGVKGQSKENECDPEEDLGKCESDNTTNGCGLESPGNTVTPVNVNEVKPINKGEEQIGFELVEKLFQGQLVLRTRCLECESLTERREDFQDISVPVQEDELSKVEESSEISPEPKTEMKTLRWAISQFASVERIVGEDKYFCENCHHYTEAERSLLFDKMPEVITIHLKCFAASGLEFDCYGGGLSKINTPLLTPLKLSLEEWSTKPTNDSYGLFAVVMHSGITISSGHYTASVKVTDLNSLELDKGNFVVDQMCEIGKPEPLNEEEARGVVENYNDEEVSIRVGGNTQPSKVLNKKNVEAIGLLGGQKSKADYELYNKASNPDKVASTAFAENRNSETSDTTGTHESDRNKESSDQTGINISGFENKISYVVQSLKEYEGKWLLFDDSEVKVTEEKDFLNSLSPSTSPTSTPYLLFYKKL
Sequence of Cytochrome P450 2C19 (Homo sapiens) (P33261 whole entry, looked up): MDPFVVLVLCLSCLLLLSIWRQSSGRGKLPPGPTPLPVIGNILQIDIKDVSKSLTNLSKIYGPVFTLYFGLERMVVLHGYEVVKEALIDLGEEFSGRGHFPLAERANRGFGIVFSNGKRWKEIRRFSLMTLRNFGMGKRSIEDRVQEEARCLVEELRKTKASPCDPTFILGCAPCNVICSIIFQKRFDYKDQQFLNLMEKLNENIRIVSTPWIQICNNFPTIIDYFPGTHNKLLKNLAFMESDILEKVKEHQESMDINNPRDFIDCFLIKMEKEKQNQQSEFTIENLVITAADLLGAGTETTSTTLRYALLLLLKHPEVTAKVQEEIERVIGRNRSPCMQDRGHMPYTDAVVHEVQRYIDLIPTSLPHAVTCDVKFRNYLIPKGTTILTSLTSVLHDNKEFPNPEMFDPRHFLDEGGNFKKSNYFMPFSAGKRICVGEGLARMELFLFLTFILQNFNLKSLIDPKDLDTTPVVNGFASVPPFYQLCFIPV
Sequence of Cytochrome P450 2C9 (Homo sapiens) (P11712 whole entry, looked up): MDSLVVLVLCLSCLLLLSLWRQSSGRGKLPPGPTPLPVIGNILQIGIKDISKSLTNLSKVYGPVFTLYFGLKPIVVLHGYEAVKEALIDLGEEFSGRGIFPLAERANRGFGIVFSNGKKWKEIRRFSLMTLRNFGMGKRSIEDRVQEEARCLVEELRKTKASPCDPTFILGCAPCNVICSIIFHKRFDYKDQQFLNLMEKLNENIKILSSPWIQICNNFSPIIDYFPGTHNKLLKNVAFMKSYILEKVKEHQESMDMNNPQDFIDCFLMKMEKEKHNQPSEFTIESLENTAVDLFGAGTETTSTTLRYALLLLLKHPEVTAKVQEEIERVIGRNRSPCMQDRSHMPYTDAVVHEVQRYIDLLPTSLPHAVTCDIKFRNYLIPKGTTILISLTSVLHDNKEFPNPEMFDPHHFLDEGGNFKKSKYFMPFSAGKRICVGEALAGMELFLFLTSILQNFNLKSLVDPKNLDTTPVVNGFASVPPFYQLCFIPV

COc1ccccc1CN1CCCC2(CCN(C(=O)c3cc(C(F)(F)F)cc(C(F)(F)F)c3)CC2)C1
1.79%: max response [6, 21]
-3.38%: max response [6, 20]
inactive: Potency [1] > 11.4 µM | activity change, negative = inhibition [2] 16.7% | Potency [3] > 46 µM | Potency [4] | Potency [5] | activity change, negative = inhibition [6] 3.12% | outcome [7]

Cc1cnc(CNc2ncncc2-c2ccccc2CN(C)C)cn1
0.168%: max response [6, 21]
4.47%: max response [6, 20]
active: Potency [8] 12.6 µM | Potency [11] 3.16 µM
inactive: Potency [1] > 11.4 µM | activity, negative = inhibition [9] 17.1% | Potency [10] > 46 µM | Potency [3] > 46 µM | Potency [4] | Potency [5] | Potency [12] | Potency [13] | outcome [14] | activity change, negative = inhibition [6] -8.48% | Potency [15] | outcome [7]

O=S(=O)(c1ccccc1)N1CCC2(CC1)CN(c1ccncc1)C2
-0.685%: max response [6, 21]
0.397%: max response [6, 20]
inactive: Potency [1] > 11.4 µM | activity change, negative = inhibition [2] 0.671% | activity, negative = inhibition [9] 0.614% | Potency [3] > 46 µM | Potency [4] | Potency [5] | Potency [16] | Potency [12] | activity change, negative = inhibition [6] 2% | outcome [7]

COc1ccccc1CNc1ncncc1-c1ccccc1C
5.51%: max response [6, 21]
-3.12%: max response [6, 20]
active: Potency [8] 7.94 µM | Potency [18] 3.98 µM
inactive: Potency [1] > 11.4 µM | activity change, negative = inhibition [17] -19.5% | activity, negative = inhibition [9] 12.8% | Potency [10] > 46 µM | Potency [3] > 46 µM | Potency [4] | Potency [5] | Potency [12] | Potency [13] | outcome [14] | activity change, negative = inhibition [6] 9.38% | Potency [15] | outcome [7]

COc1ccccc1CN1CCC2(CC1)CCN(S(C)(=O)=O)CC2
-18.8%: max response [6, 20]
-18.2%: max response [6, 21]
inactive: Potency [1] > 11.4 µM | Potency [8] | activity change, negative = inhibition [17] -27.6% | activity, negative = inhibition [9] -4.05% | Potency [3] > 46 µM | Potency [4] | Potency [5] | activity change, negative = inhibition [6] -1.09% | outcome [7]
active: Potency [19] 0.02 µM

O=C(c1ccncc1)N1CCC2(CCCN(c3ccncc3)C2)CC1
-10.7%: max response [6, 20]
-8.67%: max response [6, 21]
inactive: Potency [1] > 11.4 µM | activity change, negative = inhibition [2] -3.65% | activity, negative = inhibition [9] -4.53% | Potency [3] > 46 µM | Potency [4] | Potency [5] | activity change, negative = inhibition [6] 0.736% | outcome [7]
